From the OligoGym collection

Biological target: NOL7
Test: pooled miR-30 sensor sort-seq; sequence = guide strand
Details: shRNA
Also: reference of the scale not given here.

| Sequence | sensor-assay potency score (higher = more potent) |
| --- | --- |
| AACTTATTTACAGTAGTCCTGT | -0.21 |
| TTTTGTACTTTAACTTTCTTGG | -0.17 |
| TCGATGAACAGCTCCTCGCGTC | -0.7 |
| TTAACTTCTTTCACCTTTCCTG | -0.368 |
| TAACTTCTTTCACCTTTCCTGG | -0.398 |
| TTCGATGAACAGCTCCTCGCGT | -0.6 |

Biological target: NOLC1
Test: as above
Details: shRNA

| Sequence | sensor-assay potency score (higher = more potent) |
| --- | --- |
| TAACTTTCGCTCTGGGACCTTG | -0.857 |
| TTGCCTGTAACTTTCGCTCTGG | 0.151 |
| TTGACCTGGACAGAGATTGAGC | -0.52 |
| TTTGGTGAACTTCAAAACCTGA | -0.529 |
| TTAGCTTTCTTAGCCACTGGTC | -0.169 |
| TTAGGTACAGTCTTCTTGGGGG | 0.125 |
| TTTAGGTACAGTCTTCTTGGGG | -0.268 |
| TTGCTTTTTAGGTACAGTCTTC | -0.681 |
| TTTAGTCTGAGCTTTAACTGTC | 0.463 |
| TTGCTTTAGAGACTACTGCCTT | -0.589 |
